From ChEMBL document CHEMBL3988442, “University of Dundee, Small-Polar-MMV Screening Library” (2021)
Values joined by “and” are separate entries in the source; they are usually repeats but may differ in a detail not shown here. Equal values may be shown once. For some of these results: Entries with a potency or affinity are not part of this list.

How the values were obtained:
Set-up in all cases: scale not given: direction of the effect not stated beside the values
[1] = target: Protein translocase subunit SecA (Escherichia coli (strain K12)) (UniProt P10408); assay: Assay to Identify E. coli SecA ATPase Inhibitors; assay type: functional; conditions: 30 µM
[2] = target: T1, Ubiquitin-activating enzyme e1, putative (Leishmania donovani (strain BPK282A1)) (UniProt E9BSI1); assay: Leishmania donovani Ubiquitin Activating Enzyme (LdE1); assay type: functional; conditions: 30 µM
T1 sequence (whole entry): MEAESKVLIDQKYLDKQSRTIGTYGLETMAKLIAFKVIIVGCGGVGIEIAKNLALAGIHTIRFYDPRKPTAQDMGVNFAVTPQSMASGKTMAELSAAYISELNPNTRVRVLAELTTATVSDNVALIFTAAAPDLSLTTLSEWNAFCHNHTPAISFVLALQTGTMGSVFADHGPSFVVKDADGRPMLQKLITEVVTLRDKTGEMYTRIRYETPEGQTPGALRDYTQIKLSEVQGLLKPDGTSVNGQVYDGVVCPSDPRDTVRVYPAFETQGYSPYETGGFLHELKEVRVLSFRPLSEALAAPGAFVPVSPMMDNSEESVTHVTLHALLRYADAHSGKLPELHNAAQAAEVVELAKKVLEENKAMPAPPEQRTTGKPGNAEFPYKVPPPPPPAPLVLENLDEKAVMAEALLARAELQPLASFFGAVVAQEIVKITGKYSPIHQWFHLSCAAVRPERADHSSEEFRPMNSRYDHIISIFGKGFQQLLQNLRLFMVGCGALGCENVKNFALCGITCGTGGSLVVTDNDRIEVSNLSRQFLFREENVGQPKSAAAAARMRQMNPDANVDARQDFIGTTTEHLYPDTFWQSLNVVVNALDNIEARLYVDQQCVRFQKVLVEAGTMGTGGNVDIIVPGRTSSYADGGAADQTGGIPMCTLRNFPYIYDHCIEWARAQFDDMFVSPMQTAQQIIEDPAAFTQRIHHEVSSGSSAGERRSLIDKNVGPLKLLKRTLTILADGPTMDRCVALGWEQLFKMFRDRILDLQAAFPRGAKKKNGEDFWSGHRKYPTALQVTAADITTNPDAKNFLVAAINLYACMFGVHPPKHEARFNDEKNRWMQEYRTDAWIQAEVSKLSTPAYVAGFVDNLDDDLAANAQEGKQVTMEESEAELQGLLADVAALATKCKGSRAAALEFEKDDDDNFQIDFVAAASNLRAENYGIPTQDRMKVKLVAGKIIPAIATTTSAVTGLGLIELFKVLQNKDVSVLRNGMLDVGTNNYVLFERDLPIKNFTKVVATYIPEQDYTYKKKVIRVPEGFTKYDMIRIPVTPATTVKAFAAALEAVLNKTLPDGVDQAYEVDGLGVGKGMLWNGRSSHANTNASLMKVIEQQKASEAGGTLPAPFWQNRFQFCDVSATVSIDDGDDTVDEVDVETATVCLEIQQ

[3] = target: AMP-activated protein kinase, AMPK (Homo sapiens) (UniProt P54646+O43741+P54619+Q9UGJ0+Q9Y478+Q13131+Q9UGI9); assay: AMP-dependent Kinase enzyme assay. An in vitro enzyme assay that detects ADP turnover that is directly proportional to AMPK activity. This uses naive AMPK that is activated during the assay with MK-8722; assay type: functional; conditions: 30 µM
[4] = target: Sialic acid-binding Ig-like lectin 9 (Homo sapiens) (UniProt Q9Y336); assay: Hs-Siglec9 ALPHAscreen SOP 20170721; conditions: 10 µM
[5] = test system: Trypanosoma cruzi; assay: Trypanosoma cruzi phosphomannomutase and mannose-1-phosphate guanylyltransferase assay; assay type: functional; conditions: 10 µM
[6] = target: T2, Arginase-2, mitochondrial (Homo sapiens) (UniProt P78540); assay: in vitro enzyme assay to detect the production of urea directly proportional to the activity of Arginase II; assay type: functional; conditions: 33.3 µM; note: in the data most compounds retested in dose-response had high values
T2 sequence (whole entry): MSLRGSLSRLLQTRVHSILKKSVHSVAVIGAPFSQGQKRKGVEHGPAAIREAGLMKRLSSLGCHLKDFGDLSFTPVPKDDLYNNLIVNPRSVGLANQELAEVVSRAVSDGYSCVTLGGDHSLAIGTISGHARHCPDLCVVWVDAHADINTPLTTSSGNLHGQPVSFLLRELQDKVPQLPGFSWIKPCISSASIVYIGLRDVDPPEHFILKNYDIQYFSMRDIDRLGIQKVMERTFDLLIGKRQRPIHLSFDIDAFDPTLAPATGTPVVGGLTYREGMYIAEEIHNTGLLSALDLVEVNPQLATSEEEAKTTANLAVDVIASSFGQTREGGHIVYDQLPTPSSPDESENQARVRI

[7] = target: T3, Proteasome subunit beta (Trypanosoma cruzi) (UniProt O96673); assay: Trypanosoma cruzi proteasome chymotrypsin-like activity (TcProtChymo) assay.; note: in the data most compounds retested in dose-response had high values; assay type: functional; conditions: 9.37 µM
T3 sequence (whole entry): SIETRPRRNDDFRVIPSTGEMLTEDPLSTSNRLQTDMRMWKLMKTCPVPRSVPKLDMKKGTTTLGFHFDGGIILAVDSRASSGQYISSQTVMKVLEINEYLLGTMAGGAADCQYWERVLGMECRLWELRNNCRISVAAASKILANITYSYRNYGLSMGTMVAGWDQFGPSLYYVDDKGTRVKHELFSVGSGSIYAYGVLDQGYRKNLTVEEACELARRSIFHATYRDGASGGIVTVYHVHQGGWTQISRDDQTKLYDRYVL

[8] = test system: N/A; assay: Trypanosoma cruzi proteasome luciferase counter-screen; assay type: functional; conditions: 9.37 µM
[9] = organism: Homo sapiens; assay: To identify inhibition of the IFN signalling (Jak-Stat) pathway via expression of an eGFP reporter gene under the control of an IFN-stimulated response element (ISRE) containing MxA promoter.; assay type: functional; conditions: 30 µM
[10] = target: T4, Tyrosyl-tRNA synthetase, putative (Trypanosoma cruzi (strain CL Brener)) (UniProt Q4DSP6); assay: Trypanosoma cruzi tyrosyl tRNA synthetase (TcYRS) _High Tyrosine SOP; assay type: functional; conditions: 30 µM; note: in the data most compounds retested in dose-response had high values
T4 sequence (whole entry): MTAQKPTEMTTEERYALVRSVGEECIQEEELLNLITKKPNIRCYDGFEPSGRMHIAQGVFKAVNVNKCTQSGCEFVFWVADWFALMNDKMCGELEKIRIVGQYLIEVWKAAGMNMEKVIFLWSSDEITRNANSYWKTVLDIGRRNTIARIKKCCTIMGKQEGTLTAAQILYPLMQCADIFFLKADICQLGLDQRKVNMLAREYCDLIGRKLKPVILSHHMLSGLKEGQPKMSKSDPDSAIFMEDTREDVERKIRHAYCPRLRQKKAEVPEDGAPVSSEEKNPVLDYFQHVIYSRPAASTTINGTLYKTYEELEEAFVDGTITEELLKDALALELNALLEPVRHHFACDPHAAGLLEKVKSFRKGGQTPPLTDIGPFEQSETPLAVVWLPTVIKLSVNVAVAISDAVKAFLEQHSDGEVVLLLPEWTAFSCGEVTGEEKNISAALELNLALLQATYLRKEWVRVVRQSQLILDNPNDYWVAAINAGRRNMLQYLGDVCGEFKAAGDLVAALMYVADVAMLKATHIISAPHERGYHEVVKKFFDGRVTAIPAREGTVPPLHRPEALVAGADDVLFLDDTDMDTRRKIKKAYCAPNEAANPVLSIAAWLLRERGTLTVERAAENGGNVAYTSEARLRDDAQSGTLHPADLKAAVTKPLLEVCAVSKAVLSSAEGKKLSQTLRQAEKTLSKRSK

[11] = target: T4, Tyrosyl-tRNA synthetase, putative (Trypanosoma cruzi (strain CL Brener)); assay: Trypanosoma cruzi tyrosyl tRNA synthetase (TcYRS) SOP; assay type: functional; conditions: 30 µM
[12] = target: Chromo domain-containing protein 1 (Saccharomyces cerevisiae (strain ATCC 204508 / S288c) (Baker's yeast)) (UniProt P32657); assay: ScCHD-1 Enzyme Inhibition Assay; assay type: functional; conditions: 30 µM; note: in the data most compounds retested in dose-response had high values
Sequence of Chromo domain-containing protein 1 (Saccharomyces cerevisiae (strain ATCC 204508 / S288c) (Baker's yeast)) (P32657 whole entry, the tested form may be a part): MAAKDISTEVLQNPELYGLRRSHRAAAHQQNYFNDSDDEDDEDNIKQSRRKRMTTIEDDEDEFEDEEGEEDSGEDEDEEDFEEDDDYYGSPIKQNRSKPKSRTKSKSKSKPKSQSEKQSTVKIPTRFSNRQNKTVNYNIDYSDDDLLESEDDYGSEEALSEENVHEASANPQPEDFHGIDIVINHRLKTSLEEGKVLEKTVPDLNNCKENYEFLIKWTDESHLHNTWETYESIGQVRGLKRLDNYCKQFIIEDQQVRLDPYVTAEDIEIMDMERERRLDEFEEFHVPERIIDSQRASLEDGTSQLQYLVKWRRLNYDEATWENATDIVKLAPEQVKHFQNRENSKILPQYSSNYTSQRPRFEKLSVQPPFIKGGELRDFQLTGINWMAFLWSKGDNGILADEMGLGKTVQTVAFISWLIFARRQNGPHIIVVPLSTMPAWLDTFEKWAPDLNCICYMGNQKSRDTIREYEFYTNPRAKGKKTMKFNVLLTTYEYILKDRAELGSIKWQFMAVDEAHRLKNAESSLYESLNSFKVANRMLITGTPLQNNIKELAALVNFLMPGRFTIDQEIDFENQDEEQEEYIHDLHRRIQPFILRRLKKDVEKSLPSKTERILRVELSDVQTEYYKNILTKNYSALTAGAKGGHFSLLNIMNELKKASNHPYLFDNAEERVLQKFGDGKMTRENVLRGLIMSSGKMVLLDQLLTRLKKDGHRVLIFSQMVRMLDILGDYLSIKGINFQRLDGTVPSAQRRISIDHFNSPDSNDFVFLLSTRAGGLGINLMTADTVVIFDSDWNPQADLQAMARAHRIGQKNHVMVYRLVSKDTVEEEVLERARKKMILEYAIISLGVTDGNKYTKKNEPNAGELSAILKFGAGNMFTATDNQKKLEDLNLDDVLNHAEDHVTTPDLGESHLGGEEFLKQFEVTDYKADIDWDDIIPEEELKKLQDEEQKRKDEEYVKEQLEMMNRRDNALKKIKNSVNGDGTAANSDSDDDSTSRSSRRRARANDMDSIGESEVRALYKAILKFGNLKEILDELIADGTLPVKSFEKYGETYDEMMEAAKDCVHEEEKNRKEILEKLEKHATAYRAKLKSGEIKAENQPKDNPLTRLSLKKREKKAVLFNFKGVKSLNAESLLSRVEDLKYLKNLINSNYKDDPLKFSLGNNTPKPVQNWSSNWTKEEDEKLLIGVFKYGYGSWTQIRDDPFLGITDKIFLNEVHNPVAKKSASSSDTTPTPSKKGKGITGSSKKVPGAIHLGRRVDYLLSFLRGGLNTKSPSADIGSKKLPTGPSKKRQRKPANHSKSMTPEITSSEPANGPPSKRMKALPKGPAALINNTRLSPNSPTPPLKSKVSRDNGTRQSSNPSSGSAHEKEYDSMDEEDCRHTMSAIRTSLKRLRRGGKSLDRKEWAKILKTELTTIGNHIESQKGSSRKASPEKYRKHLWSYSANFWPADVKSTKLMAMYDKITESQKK

Sequence of Protein translocase subunit SecA (Escherichia coli (strain K12)) (P10408 whole entry): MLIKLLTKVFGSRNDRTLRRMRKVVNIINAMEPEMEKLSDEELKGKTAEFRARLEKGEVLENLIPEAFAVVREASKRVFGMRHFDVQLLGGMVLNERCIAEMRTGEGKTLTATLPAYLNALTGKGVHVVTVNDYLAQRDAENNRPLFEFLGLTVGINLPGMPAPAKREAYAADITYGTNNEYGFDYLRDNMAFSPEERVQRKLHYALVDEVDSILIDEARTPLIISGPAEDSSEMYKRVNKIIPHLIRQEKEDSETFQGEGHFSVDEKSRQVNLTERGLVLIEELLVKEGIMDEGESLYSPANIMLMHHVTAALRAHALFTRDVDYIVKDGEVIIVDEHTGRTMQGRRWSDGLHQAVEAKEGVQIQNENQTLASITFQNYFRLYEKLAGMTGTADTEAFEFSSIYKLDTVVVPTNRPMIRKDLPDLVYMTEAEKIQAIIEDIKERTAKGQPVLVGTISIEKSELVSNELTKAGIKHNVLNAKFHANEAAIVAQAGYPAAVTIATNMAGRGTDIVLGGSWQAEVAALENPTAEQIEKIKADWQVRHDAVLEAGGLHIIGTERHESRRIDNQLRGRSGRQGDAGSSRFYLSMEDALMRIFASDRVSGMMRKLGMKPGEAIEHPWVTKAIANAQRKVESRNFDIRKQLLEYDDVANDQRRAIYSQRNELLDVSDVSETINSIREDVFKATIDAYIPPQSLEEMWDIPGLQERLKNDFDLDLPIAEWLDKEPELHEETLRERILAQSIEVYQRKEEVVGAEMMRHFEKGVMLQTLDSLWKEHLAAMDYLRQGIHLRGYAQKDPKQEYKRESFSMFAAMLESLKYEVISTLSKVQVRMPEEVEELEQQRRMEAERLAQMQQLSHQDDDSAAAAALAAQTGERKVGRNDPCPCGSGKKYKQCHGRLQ
Sequence of Sialic acid-binding Ig-like lectin 9 (Homo sapiens) (Q9Y336 whole entry): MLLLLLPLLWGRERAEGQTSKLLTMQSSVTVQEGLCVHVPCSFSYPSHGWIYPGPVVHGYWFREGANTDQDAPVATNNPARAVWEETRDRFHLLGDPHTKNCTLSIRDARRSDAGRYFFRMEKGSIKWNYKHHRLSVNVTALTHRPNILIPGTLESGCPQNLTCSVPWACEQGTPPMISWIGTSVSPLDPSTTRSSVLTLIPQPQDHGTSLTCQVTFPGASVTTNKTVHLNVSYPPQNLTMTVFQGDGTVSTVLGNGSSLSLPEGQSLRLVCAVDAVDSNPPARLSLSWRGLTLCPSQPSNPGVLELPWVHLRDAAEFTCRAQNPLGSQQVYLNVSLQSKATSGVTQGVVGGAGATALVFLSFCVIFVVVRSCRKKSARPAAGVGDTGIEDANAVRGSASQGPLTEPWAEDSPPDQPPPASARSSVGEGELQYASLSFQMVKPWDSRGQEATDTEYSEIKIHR

SMILES	Percent Effect [1]	Percent Effect [2]	Percent Effect [3]	Percent Effect [4]	Percent Effect [5]	Percent Effect [6]	Percent Effect [7]	Percent Effect [8]	Percent Effect [9]	Percent Effect [10]	Percent Effect [11]	Percent Effect [12]
O=C(N[C@@H]1CN(Cc2ccsc2)[C@@H]2CCCO[C@@H]21)C1CC1	-8.12%	18.7%	-4.7%	2.36%	-0.193%	-57.9%	37.3% and 23.2% and 22.2%	7.24% and 10.5%	-2.14%	4.17%	17.5%	-7.56%
Cc1noc(C(C)N2CCN(CCCN3CCCC3=O)CC2)n1 (stereo unspecified)	-1.22%	21.6%	32.3%	1.61%	1.23%	-8.02%	19.5%		9.12%	7.39%	23.5%	-15.8%
O=C(Nc1ccccn1)C1CC(=O)N(Cc2ccccn2)C1 (stereo unspecified)	-2.05%	15.8%	1.82%	8.62%	-4.97%	2.37%	26.3% and 37.5% and 33.2%	28% and 30%	-8.07%	3.19%	7.79%	-4%
Cc1cc(C2CCCN(C(=O)c3c(C)noc3C)C2)n[nH]1 (stereo unspecified)	-3.57%	2.63%	9.83%	9.23%	0.292%	-20.1%	16.6% and 37.9% and 18.8%	18% and 16.2%	-5.01%	7.45%	7.79%	-1.42%
CN1CCCC(c2cccc(Cc3ccccc3Cl)n2)C1 (stereo unspecified)	-3.49%	-4.05%	7.5%	3.2%	1.38%	-3.48%	1.72%		5.26%	2.15%	1.3%	-7.93%
CCc1nc(C2CCCN2Cc2nc(C3CC3)no2)no1 (stereo unspecified)	-0.343%	2.6%	-1.94%	16.2%	2.65%	-12.4%	9.15%		-6.21%	0%	1.24%	-6.42%
Cc1cc(C)c(CNC(=O)NCCOc2ccc3c(c2)CCC3)c(=O)[nH]1	-3.48%	-5.26%	0.256%	7.3%	9.96%	0.383%	0%		3.96%	1.47%	0%	3.04%
O=C(CCN1CCCC1=O)NCc1cccnc1Oc1ccccc1	-6.95%	-8.22%	0.461%	2.58%	0.595%	-1.2%	4.88%		-2.67%	1.04%	6.17%	-1.4%
